Counter-ions that a name gives are not always drawn. ± gives the standard deviation of the averaged measurements.
Tests used:
Test in all cases: growth (OD600 after 10 h); higher = more growth (less inhibition)
[1] = test system: E. coli TESEC Alr+ wild-type control; conditions: compound 0.1 mM; raw OD600 reference: median of DMSO wells 0.241, cell-free background 0.041
Procedure: (§1)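 TESEC Mtb Alr E. coli, or the Alr+ wild-type control, in 384-well plates with Prestwick library compounds at 0.1 mM and 1% DMSO, across arabinose induction levels of 1E3 to 1E7 nM. Growth is read as OD600 after 10 h at 37 °C in triplicate biological replicates.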

E. coli TESEC Mtb Alr [2] = conditions: compound 0.1 mM
Procedure: as §1

E. coli TESEC Mtb Asd = conditions: compound 0.1 mM
Procedure: (§2)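 TESEC E. coli strains in which the native enzyme is deleted and replaced by arabinose-inducible Mtb Asd, DapB, CysH or TrpD, each grown in its selective medium. Strains were screened against the Prestwick library at 0.1 mM and 1% DMSO in 384-well format at low and high arabinose induction. Growth is read as OD600 after 10 h in triplicate.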

[3] = test system: E. coli TESEC Alr+ wild-type control; conditions: compound 0.1 mM; raw OD600 reference: median of DMSO wells 0.49, cell-free background 0.052
Procedure: (§3)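 TESEC Mtb Alr E. coli (ΔaraC ΔtolC ΔentC Δalr ΔdadX, arabinose-inducible Mtb Alr) or the Alr+ wild-type control strain, grown in defined M9-fructose medium without D-alanine in 96-well plates with Prestwick library compounds at 0.1 mM and 1% DMSO. Low Alr induction is 0.1 µM arabinose and high induction is 10 mM arabinose.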

E. coli TESEC Mtb Alr [4] = conditions: compound 0.1 mM; remark: listed apart in the source
Procedure: as §3

E. coli TESEC Mtb DapB = conditions: compound 0.1 mM
Procedure: as §2

[5] = arabinose 1000 nM, raw OD600 reference: median of DMSO wells 0.294, cell-free background 0.041
[6] = arabinose 10000 nM, raw OD600 reference: median of DMSO wells 0.264, cell-free background 0.041
[7] = arabinose 100000 nM, raw OD600 reference: median of DMSO wells 0.201, cell-free background 0.041
[8] = arabinose 1000000 nM, raw OD600 reference: median of DMSO wells 0.193, cell-free background 0.041
[9] = arabinose 10000000 nM, raw OD600 reference: median of DMSO wells 0.146, cell-free background 0.041
[10] = arabinose induction (level): High, raw OD600 reference: median of DMSO wells 0.331, cell-free background 0.041
[11] = arabinose induction (level): Low, raw OD600 reference: median of DMSO wells 0.417, cell-free background 0.041
[12] = arabinose 100 nM, raw OD600 reference: median of DMSO wells 0.413, cell-free background 0.052
[13] = arabinose 10000000 nM, raw OD600 reference: median of DMSO wells […], cell-free background 0.052
[14] = arabinose induction (level): High, raw OD600 reference: median of DMSO wells […], cell-free background 0.041
[15] = arabinose induction (level): Low, raw OD600 reference: median of DMSO wells 0.227, cell-free background 0.041

Compound | growth [1] | growth (E. coli TESEC Mtb Alr [2]; [5]) | growth (E. coli TESEC Mtb Alr [2]; [6]) | growth (E. coli TESEC Mtb Alr [2]; [7]) | growth (E. coli TESEC Mtb Alr [2]; [8]) | growth (E. coli TESEC Mtb Alr [2]; [9]) | growth (E. coli TESEC Mtb Asd; [10]) | growth (E. coli TESEC Mtb Asd; [11]) | growth [3] | growth (E. coli TESEC Mtb Alr [4]; [12]) | growth (E. coli TESEC Mtb Alr [4]; [13]) | growth (E. coli TESEC Mtb DapB; [14]) | growth (E. coli TESEC Mtb DapB; [15])
CC(=O)O[C@]1(C(C)=O)CC[C@H]2[C@@H]3C=C(C)C4=CC(=O)CC[C@@H]4[C@H]3CC[C@@]21C [Nomegestrol acetate] | 0.1345 ± 0.001 | 0.127 ± 0.02 | 0.0606 ± 0.0005 | 0.124 ± 0.0062 | 0.061 ± 0.0017 | 0.0997 ± 0.0051 | 0.126 ± 0.018 | 0.104 ± 0.0027 | 0.14 ± 0.0081 | 0.229 ± 0.082 | 0.0935 ± 0.015 |  | 
O=C(c1ccccc1)c1ccc2n1CCC2C(=O)O (stereo not drawn) [Ketorolac tromethamine] | 0.222 ± 0.0085 | 0.262 ± 0.015 | 0.253 ± 0.013 | 0.181 ± 0.01 | 0.195 ± 0.0049 | 0.137 ± 0.0035 | 0.381 ± 0.035 | 0.331 ± 0.036 | 0.531 ± 0.076 | 0.384 ± 0.016 | 0.326 ± 0.0097 |  | 
NCC[C@H](O)C(=O)N[C@@H]1C[C@H](N)[C@@H](O[C@H]2O[C@H](CN)[C@@H](O)[C@H](O)[C@H]2O)[C@H](O)[C@H]1O[C@H]1O[C@H](CO)[C@@H](O)[C@H](N)[C@H]1O [Amikacin hydrate] | 0.04273 ± 0.00012 | 0.0418 ± 0.00079 | 0.039 ± 0.0001 | 0.0425 ± 0.0009 | 0.03943 ± 0.00021 | 0.0506 ± 0.00051 | 0.0495 ± 0.0018 | 0.0485 ± 0.0012 | 0.0539 ± 0.00071 | 0.0563 ± 0.0034 | 0.0532 ± 0.0009 |  | 
CCN(CC)C(=O)N1CCN(C)CC1 [Diethylcarbamazine citrate] | 0.255 ± 0.0031 | 0.274 ± 0.031 | 0.275 ± 0.015 | 0.196 ± 0.017 | 0.191 ± 0.0045 | 0.148 ± 0.0047 | 0.333 ± 0.092 | 0.487 ± 0.02 |  | 0.411 ± 0.0087 | 0.33 ± 0.014 | 0.188 ± 0.0069 | 0.226 ± 0.025
CC[C@H]1OC(=O)[C@H](C)[C@@H](O[C@H]2C[C@@](C)(OC)[C@@H](O)[C@H](C)O2)[C@H](C)[C@@H](O[C@@H]2O[C@H](C)C[C@H](N(C)C)[C@H]2O)[C@](C)(O)C[C@@H](C)[C@@H]2N[C@@H](COCCOC)O[C@H]([C@H]2C)[C@]1(C)O [Dirithromycin] | 0.0424 ± 0.0002 | 0.04193 ± 0.00015 | 0.03907 ± 0.00012 | 0.044 ± 0.00057 | 0.0396 ± 0.0001 | 0.0428 ± 0.0002 | 0.057 ± 0.0029 | 0.054 ± 0.0053 |  | 0.0635 ± 0.0042 | 0.0507 ± 0.00036 | 0.0519 ± 0.0012 | 0.052 ± 0.00061
O=P(O)(O)C(Cl)(Cl)P(=O)(O)O [Clodronate] | 0.248 ± 0.0073 | 0.308 ± 0.021 | 0.284 ± 0.005 | 0.188 ± 0.016 | 0.193 ± 0.0024 | 0.14 ± 0.0033 | 0.336 ± 0.042 | 0.403 ± 0.025 |  | 0.411 ± 0.0072 | 0.303 ± 0.0027 | 0.223 ± 0.024 | 0.212 ± 0.024
CC(=O)O[C@]1(C(C)=O)CC[C@H]2[C@@H]3C=C(Cl)C4=CC(=O)[C@@H]5C[C@@H]5[C@]4(C)[C@H]3CC[C@@]21C [Cyproterone acetate] | 0.1672 ± 0.001 | 0.168 ± 0.0067 | 0.125 ± 0.027 | 0.122 ± 0.0081 | 0.0693 ± 0.0035 | 0.0975 ± 0.0046 | 0.111 ± 0.041 | 0.109 ± 0.0055 | 0.355 ± 0.17 | 0.385 ± 0.035 | 0.0934 ± 0.024 |  | 
CCCCc1ccc2[nH]c(NC(=O)OC)nc2c1 [Parbendazole] | 0.244 ± 0.01 | 0.307 ± 0.0063 | 0.277 ± 0.0036 | 0.213 ± 0.034 | 0.206 ± 0.0056 | 0.156 ± 0.0051 | 0.279 ± 0.015 | 0.435 ± 0.0069 |  | 0.4255 ± 0.003 | 0.374 ± 0.045 | 0.208 ± 0.0058 | 0.279 ± 0.031
COc1cc2nc(N3CCN(C(=O)c4ccco4)CC3)nc(N)c2cc1OC [Prazosin hydrochloride] | 0.242 ± 0.0066 | 0.319 ± 0.019 | 0.239 ± 0.0065 | 0.185 ± 0.008 | 0.147 ± 0.015 | 0.226 ± 0.0067 | 0.263 ± 0.09 | 0.348 ± 0.091 |  | 0.399 ± 0.013 | 0.3092 ± 0.0026 | 0.247 ± 0.023 | 0.285 ± 0.029
CC1Cc2ccccc2N1NC(=O)c1ccc(Cl)c(S(N)(=O)=O)c1 (stereo not drawn) [Indapamide] | 0.225 ± 0.0038 | 0.278 ± 0.01 | 0.27 ± 0.011 | 0.191 ± 0.015 | 0.159 ± 0.0057 | 0.15 ± 0.009 | 0.224 ± 0.01 | 0.442 ± 0.03 | 0.497 ± 0.015 | 0.425 ± 0.014 | 0.336 ± 0.018 |  | 
Cc1cnc(NC(=O)C2=C(O)c3ccccc3S(=O)(=O)N2C)s1 [Meloxicam] | 0.148 ± 0.0039 | 0.186 ± 0.0048 | 0.238 ± 0.012 | 0.208 ± 0.039 | 0.117 ± 0.0022 | 0.149 ± 0.0054 | 0.245 ± 0.035 | 0.296 ± 0.1 | 0.461 ± 0.023 | 0.33 ± 0.04 | 0.221 ± 0.016 |  | 
CC(NCCC(c1ccccc1)c1ccccc1)c1ccccc1 (stereo not drawn) [Fendiline hydrochloride] | 0.03973 ± 0.00035 | 0.0413 ± 0.0034 | 0.03877 ± 0.00012 | 0.0416 ± 0.0018 | 0.0386 ± 0.00049 | 0.04153 ± 0.00035 | 0.0469 ± 0.0006 | 0.04653 ± 0.00025 | 0.0558 ± 0.011 | 0.4097 ± 0.0034 | 0.0578 ± 0.0028 |  | 
CCOC(=O)C(C)(C)Oc1ccc(Cl)cc1 [Clofibrate] | 0.237 ± 0.0033 | 0.287 ± 0.0062 | 0.268 ± 0.0049 | 0.19 ± 0.013 | 0.194 ± 0.0078 | 0.137 ± 0.0052 | 0.279 ± 0.041 | 0.415 ± 0.043 | 0.609 ± 0.065 | 0.4111 ± 0.0031 | 0.325 ± 0.0033 |  | 

From the supplement of paper PMC9262897, “Low-cost anti-mycobacterial drug discovery using engineered E. coli” (Nature Communications, 2022)
